Experimental data reported in PubChem BioAssay (Tox21).
Records with an inconclusive call do not appear. Active and inactive are the calls of the source. Unless noted, the call rests on the fitted dose curve.

Tests used:
[1] = Nuclear factor erythroid 2-related factor 2/antioxidant responsive element (Nrf2/ARE) small molecule agonists: qHTS cell viability counter screen in human keratinocytes (AID 1919968; active means well fitted curve in the direction sought with a large enough effect in the repeat runs; an effect the other way counts as inactive or inconclusive; further: nearly all actives have a fitted effect of over 55% in size; further: potency means the concentration at half of the fitted maximal effect)
Summary of the method: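 CellTiter-Fluor fluorescence, read 1 h after reagent, gave viability in the same wells as the ARE-luciferase assay. KeratinoSens cells (1,500/well) had 23 h compound exposure at 37 C/5% CO2 following 5 h plating.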

[2] = Nuclear factor erythroid 2-related factor 2/antioxidant responsive element (Nrf2/ARE) small molecule agonists: luciferase reporter gene qHTS assay in human keratinocytes (AID 1919969); further: nearly all actives have a fitted effect of over 35% in size; further: potency means the concentration at half of the fitted maximal effect
[3] = target: Gonadotropin-releasing hormone receptor (Homo sapiens) (UniProt P30968); experiment: Human gonadotropin-releasing hormone receptor (GnRHR) small molecule agonists, calcium flux assay in GnRHR-HEK293 cells (AID 1920063); further: nearly all actives have a fitted effect of over 35% in size
Sequence of Gonadotropin-releasing hormone receptor (Homo sapiens) (P30968 whole entry, looked up): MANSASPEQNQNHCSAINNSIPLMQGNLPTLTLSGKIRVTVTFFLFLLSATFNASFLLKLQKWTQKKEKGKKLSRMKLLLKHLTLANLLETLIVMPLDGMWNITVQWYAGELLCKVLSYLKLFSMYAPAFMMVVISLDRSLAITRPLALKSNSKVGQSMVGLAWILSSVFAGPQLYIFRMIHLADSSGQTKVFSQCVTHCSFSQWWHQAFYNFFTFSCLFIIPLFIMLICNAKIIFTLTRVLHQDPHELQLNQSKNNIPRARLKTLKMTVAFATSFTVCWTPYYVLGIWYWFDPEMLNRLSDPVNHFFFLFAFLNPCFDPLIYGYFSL
Summary of the method: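 Agonist mode: compounds at 15 concentrations, in triplicate, went onto calcium dye-loaded GnRHR-HEK293 cells. Intracellular calcium was then followed as 480/540 nm fluorescence at 1 s intervals over 3 min.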

[4] = target: KiSS-1 receptor (Homo sapiens) (UniProt Q969F8); experiment: Human kisspeptin (KISS1R) small molecule agonists, calcium flux assay in KISS1R-HEK293 cells (AID 1920064; active means well fitted curve in the direction sought with a large enough effect in the repeat runs; an effect the other way counts as inactive or inconclusive)
Sequence of KiSS-1 receptor (Homo sapiens) (Q969F8 whole entry, looked up): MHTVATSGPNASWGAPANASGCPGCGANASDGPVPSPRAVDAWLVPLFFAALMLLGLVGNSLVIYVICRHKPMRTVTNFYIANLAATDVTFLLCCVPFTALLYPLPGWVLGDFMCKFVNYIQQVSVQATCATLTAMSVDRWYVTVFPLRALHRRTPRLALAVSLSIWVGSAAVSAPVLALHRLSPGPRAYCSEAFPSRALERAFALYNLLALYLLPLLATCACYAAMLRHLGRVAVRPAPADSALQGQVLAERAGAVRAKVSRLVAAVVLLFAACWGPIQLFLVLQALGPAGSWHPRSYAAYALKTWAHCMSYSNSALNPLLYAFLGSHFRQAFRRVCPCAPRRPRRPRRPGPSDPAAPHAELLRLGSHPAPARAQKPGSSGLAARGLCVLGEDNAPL
Summary of the method: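 Agonist mode: intracellular calcium rise tracked at 1 s intervals over 3 min (480/540 nm) immediately after compound addition to dye-loaded KISS1R-HEK293 stable cells. Each compound tested at 15 concentrations in triplicate.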

[5] = G protein-coupled receptor (GPCR) small molecule agonists, calcium flux assay: HEK293 wild type cell line counter screen (AID 1920065)
Summary of the method: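 Calcium flux counter screen: compound added in agonist mode at 15 concentrations in triplicate to dye-loaded parental HEK293 cells. Fluorescence (480/540) read kinetically for 3 min; ATP served as positive control.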

[6] = p53 small molecule agonists, cell-based qHTS assay with human liver microsomes (AID 1963577)
Summary of the method: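 p53RE-bla cells, 4,000/well, compound added after 5 h, with human liver microsomes 0.5 mg/mL and NADPH 0.5 mg/mL final; 16 h at 37 C, then LiveBLAzer 2 h RT, fluorescence.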

[7] = p53 small molecule agonists, cell-based qHTS assay with rat liver microsomes (AID 1963578)
Summary of the method: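 p53RE-bla cells, 4,000/well, pre-incubated 5 h, then given compounds plus rat liver microsomes (0.5 mg/mL final) and NADPH (0.5 mg/mL final). Incubation 16 h at 37 C; beta-lactamase reporter read by LiveBLAzer fluorescence after 2 h at room temperature.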

[8] = p53 small molecule agonists, cell-based qHTS assay with rat liver microsomes: qHTS cell viability counter screen (AID 1963580); further: nearly all actives have a fitted effect of over 45% in size
Summary of the method: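 After the beta-lactamase ratio was read, CellTiter-Glo was added to the same wells and luminescence measured at 30 min; cells had been treated 16 h at 37 C with compounds, rat liver microsomes and NADPH (0.5 mg/mL final each).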

[9] = p53 small molecule agonists, cell-based qHTS assay: qHTS cell viability counter screen (AID 1963581); further: nearly all actives have a fitted effect of over 45% in size
Summary of the method: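 Counter screen read by CellTiter-Glo luminescence (ATP content, 30 min at room temperature), run in the same wells as the beta-lactamase reporter read. HCT-116 p53RE-bla cells saw compounds for 16 h at 37 C.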

[10] = p53 small molecule agonists, cell-based qHTS assay (AID 1963582; active means well fitted activation curve with a large enough effect in the signal ratio in the repeat runs, not every such curve was filed as active; the % refers to the signal ratio)
Summary of the method: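 Read-out is beta-lactamase FRET fluorescence after 2 h at room temperature with LiveBLAzer B/G substrate. p53 response element-bla cells were treated 16 h at 37 C with compounds in DMSO, added 5 h after seeding.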

[11] = target: 5-hydroxytryptamine receptor 2A (Homo sapiens) (UniProt P28223); experiment: 5-hydroxytryptamine receptor 2A (HTR2A) small molecule antagonists, cell-based qHTS assay (AID 1963586); further: nearly all actives have a fitted effect of over 45% in size
Sequence of 5-hydroxytryptamine receptor 2A (Homo sapiens) (P28223 whole entry, looked up): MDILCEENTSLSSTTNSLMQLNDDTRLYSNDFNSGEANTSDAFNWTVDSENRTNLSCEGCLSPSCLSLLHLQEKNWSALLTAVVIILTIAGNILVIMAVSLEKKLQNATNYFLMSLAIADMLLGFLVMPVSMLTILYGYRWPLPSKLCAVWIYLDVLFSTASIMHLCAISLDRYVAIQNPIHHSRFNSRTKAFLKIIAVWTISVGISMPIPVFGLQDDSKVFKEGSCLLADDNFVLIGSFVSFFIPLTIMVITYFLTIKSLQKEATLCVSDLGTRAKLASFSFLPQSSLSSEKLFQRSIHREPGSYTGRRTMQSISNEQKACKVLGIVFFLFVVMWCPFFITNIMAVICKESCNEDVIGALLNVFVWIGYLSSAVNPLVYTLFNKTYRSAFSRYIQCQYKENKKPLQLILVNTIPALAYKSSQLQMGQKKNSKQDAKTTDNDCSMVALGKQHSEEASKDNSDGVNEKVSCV
Summary of the method: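 CHO cells stably expressing human HTR2A were plated for 18 h at 37 C, then loaded with calcium dye for 1 h. Compounds were preincubated 5 min at room temperature before DOI (4 nM solution) was added. Kinetic fluorescence was read for 3 min.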

[12] = target: Muscarinic acetylcholine receptor M1 (Homo sapiens) (UniProt P11229); experiment: Cholinergic receptor muscarinic 1 (CHRM1) small molecule agonists, cell-based qHTS assay (AID 1963589); further: nearly all actives have a fitted effect of over 35% in size
Sequence of Muscarinic acetylcholine receptor M1 (Homo sapiens) (P11229 whole entry, looked up): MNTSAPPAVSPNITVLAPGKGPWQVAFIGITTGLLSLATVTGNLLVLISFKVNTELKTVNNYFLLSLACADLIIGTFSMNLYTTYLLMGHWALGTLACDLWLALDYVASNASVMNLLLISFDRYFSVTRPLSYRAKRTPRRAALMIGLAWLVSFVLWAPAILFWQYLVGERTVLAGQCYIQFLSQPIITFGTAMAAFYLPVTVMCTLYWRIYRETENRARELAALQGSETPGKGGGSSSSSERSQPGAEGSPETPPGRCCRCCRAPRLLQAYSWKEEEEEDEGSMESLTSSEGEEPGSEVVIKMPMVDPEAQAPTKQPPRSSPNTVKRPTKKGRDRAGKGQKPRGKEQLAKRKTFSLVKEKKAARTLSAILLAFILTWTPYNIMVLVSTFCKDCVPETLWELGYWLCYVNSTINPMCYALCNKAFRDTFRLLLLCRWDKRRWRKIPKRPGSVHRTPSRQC
Summary of the method: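 Agonist-mode calcium-flux screen: compounds at 15 concentrations, three independent runs, were pin-transferred onto dye-loaded human CHRM1-CHO cells. Fluorescence was then recorded kinetically every second over minutes.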

[13] = cAMP Responsive Elements (CRE) small molecule agonists, cell-based qHTS assay (AID 1963590)
Summary of the method: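 Agonist mode: compound added to CRE-bla HEK 293T cells (2,000/well, 18 h after plating) for 3 h at 37 C/5% CO2. Reporter activity detected via FRET beta-lactamase substrate, 2 h room-temperature loading.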

[14] = cAMP Responsive Elements (CRE) small molecule antagonists, cell-based qHTS assay (AID 1963591; active means well fitted inhibition curve with a large enough effect in the signal ratio in the repeat runs, not every such curve was filed as active; the % refers to the signal ratio)
Summary of the method: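 Antagonist mode: compounds are added alongside the adenylyl cyclase activator NKH477 (0.25 uM final) to CRE-bla HEK293T cells for 3 h. LiveBLAzer FRET substrate, 2 h at room temperature, reports bla expression.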

[15] = target: D(2) dopamine receptor (Homo sapiens) (UniProt P14416); experiment: Dopamine D2 receptor (DRD2) small molecule antagonists, cell-based qHTS assay (AID 1963595; active means well fitted inhibition curve with a large enough effect in the signal ratio in the repeat runs, with a control signal flat; the % refers to the signal ratio)
Sequence of D(2) dopamine receptor (Homo sapiens) (P14416 whole entry, looked up): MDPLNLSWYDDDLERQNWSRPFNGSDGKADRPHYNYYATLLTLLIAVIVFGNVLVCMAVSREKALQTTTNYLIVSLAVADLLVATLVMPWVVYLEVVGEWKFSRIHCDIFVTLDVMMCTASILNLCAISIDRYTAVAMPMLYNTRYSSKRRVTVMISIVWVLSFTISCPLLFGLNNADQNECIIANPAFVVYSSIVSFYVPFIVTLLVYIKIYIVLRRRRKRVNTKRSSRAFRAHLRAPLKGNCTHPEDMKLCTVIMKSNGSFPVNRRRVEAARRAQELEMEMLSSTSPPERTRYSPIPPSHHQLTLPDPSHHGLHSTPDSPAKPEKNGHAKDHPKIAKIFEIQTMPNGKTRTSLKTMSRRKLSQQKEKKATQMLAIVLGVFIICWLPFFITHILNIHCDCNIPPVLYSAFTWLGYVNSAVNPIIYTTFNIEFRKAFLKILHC
Summary of the method: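 Cells were plated and grown for 24 h at 37 °C. Ro20-1724 (0.1 mM final) went in first, then compound for 10 min. NKH477 (200 nM) with quinpirole (12 nM) followed for 30 min at RT, then HTRF detection reagents for 1 h.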

[16] = p53 small molecule agonists, cell-based qHTS assay with human liver microsomes: qHTS cell viability counter screen (AID 1963579); further: nearly all actives have a fitted effect of over 45% in size; further: potency means the concentration at half of the fitted maximal effect
Summary of the method: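 p53RE-bla cells, 4,000/well, dosed 5 hours after plating, with human liver microsomes (0.5 mg/mL final) plus NADPH (0.5 mg/mL final), 16 hours at 37 C. Viability read as CellTiter-Glo luminescence after 30 min at room temperature.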

[17] = target: 5-hydroxytryptamine receptor 2A (Homo sapiens) (UniProt P28223); experiment: 5-hydroxytryptamine receptor 2A (HTR2A) small molecule agonists, cell-based qHTS assay (AID 1963587); further: nearly all actives have a fitted effect of over 30% in size; further: potency means the concentration at half of the fitted maximal effect
Summary of the method: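 CHO cells stably expressing human HTR2A, plated 18 h, loaded with calcium dye 1 h at 37 C. Agonist mode: compounds added and intracellular calcium fluorescence recorded kinetically for 2 min at 1 sec intervals.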

[18] = target: Muscarinic acetylcholine receptor M1 (Homo sapiens) (UniProt P11229); experiment: Cholinergic receptor muscarinic 1 (CHRM1) small molecule antagonists, cell-based qHTS assay (AID 1963588); further: nearly all actives have a fitted effect of over 40% in size; further: potency means the concentration at half of the fitted maximal effect
Summary of the method: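 Compounds were tested at 15 concentrations in three independent runs. Dye-loaded CHRM1-CHO cells were exposed 5 min at room temperature before stimulation by acetylcholine added at 50nM. Intracellular calcium was read kinetically on FDSS for 3 min.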

[19] = target: Beta-2 adrenergic receptor (Homo sapiens) (UniProt P07550); experiment: Adrenergic beta2 receptor (ADRB2) small molecule antagonists, cell-based qHTS assay (AID 1963592); further: nearly all actives have a fitted effect of over 50% in size; further: potency means the concentration at half of the fitted maximal effect
Sequence of Beta-2 adrenergic receptor (Homo sapiens) (P07550 whole entry, looked up): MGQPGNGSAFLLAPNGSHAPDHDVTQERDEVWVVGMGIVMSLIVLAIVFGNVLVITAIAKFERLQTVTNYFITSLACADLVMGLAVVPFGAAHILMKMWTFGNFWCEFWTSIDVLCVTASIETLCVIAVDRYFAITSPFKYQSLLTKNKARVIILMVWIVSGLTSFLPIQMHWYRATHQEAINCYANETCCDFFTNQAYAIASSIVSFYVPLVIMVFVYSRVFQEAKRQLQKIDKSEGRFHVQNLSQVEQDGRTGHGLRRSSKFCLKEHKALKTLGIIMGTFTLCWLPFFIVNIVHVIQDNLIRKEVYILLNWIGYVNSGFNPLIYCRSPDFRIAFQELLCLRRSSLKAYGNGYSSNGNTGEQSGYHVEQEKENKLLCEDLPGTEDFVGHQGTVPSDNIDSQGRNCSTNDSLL
Summary of the method: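 Assay format: CHO-ADRB2 cells, 18-20hr seeding at 37C/5% CO2, then compound plus 1nM isoproterenol agonist mix for 0.5hr RT. Homogeneous time-resolved fluorescence cAMP detection after 1hr, expressed as 665/615 nm ratio.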

[20] = target: D(2) dopamine receptor (Homo sapiens) (UniProt P14416); experiment: Dopamine D2 receptor (DRD2) small molecule agonists, cell-based qHTS assay (AID 1963594); further: nearly all actives have a fitted effect of over 35% in size; further: potency means the concentration at half of the fitted maximal effect
Summary of the method: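 HEK293 cells stably expressing human DRD2, pre-treated with PDE inhibitor Ro20-1724 (0.1 mM final) and compound 10 min at room temperature, then stimulated with NKH477 (200nM […]) for 30 min. cAMP read by HTRF (665/620 nm).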

Measured: Potency

CS(=O)(=O)c1cc(C(F)(F)F)ccc1C(=O)c1cnoc1C1CC1
not listed: [16] | [17] | [18] | [19] | [20]
inactive: all other assays above

CC(CC(C#N)(c1ccccc1)c1ccccc1)N(C)C (stereo not drawn)
active: [18] 0.0105 µM
not listed: [8] | [11]
inactive: all other assays above

O=CC(Br)(Br)Br
active: [1] 8.61 µM | [2] 3.05 µM
not listed: [10] | [12] | [13] | [14] | [16] | [17] | [19]
inactive: all other assays above

CC(Cl)(Cl)[N+](=O)[O-]
not listed: [8] | [14] | [19]
inactive: all other assays above

CN(C)c1ccc(N)cc1
active: [1] 29.9 µM | [2] 8.42 µM | [16] 35.5 µM
not listed: [8] | [13] | [15] | [18] | [19] | [20]
inactive: all other assays above

SCc1ccco1
active: [2] 68.6 µM
not listed: [9] | [10] | [19]
inactive: all other assays above

CC(c1ccccc1)(c1ccc(O)cc1)c1ccc(O)cc1
active: [1] 43.3 µM | [16] 45.8 µM | [17] 49 µM | [19] 61.1 µM
not listed: [8] | [9] | [10] | [13] | [20]
inactive: all other assays above

CCN(CC)c1c([N+](=O)[O-])cc(C(F)(F)F)c(N)c1[N+](=O)[O-]
not listed: [11] | [13] | [14] | [16] | [18] | [19]
inactive: all other assays above

O=c1[nH]c(Cl)c(Cl)cc1Cl
not listed: [9] | [10] | [13] | [14] | [18]
inactive: all other assays above

CO/N=C(\C(=O)OC)c1ccccc1CO/N=C(\C)c1cccc(C(F)(F)F)c1
not listed: [10] | [13] | [16] | [20]
inactive: all other assays above

O=C(Cl)c1ccc(Cl)cc1
not listed: [9] | [10] | [12] | [17] | [19]
inactive: all other assays above

CCCCCCCCCC(=O)O[C@H]1CC[C@H]2[C@@H]3CCC4=CC(=O)CC[C@@H]4[C@H]3CC[C@]12C
not listed: [9] | [10] | [17]
inactive: all other assays above

C[N+](C)(C)CCOC(=O)C(O)(c1ccccc1)c1ccccc1
not listed: [16] | [18]
inactive: all other assays above

c1ccc2c(c1)Sc1ccccc1N2CC1CN2CCC1CC2 (stereo not drawn)
active: [1] 33.5 µM
not listed: [8] | [10] | [13] | [14] | [15] | [17]
inactive: all other assays above

Cl/C=C\Cl
not listed: [9] | [10] | [15]
inactive: all other assays above

O=C(N[C@H]1N=C(c2ccccc2F)c2cccc3c2N(CC3)C1=O)c1cc2ccccc2[nH]1
active: [20] 8.74 µM
not listed: [9] | [10]
inactive: all other assays above
